Among the test systems are SR leukemia; RPMI-8226 leukemia; OVCAR-8 ovarian; OVCAR-4 ovarian; SK-OV-3 ovarian; IGROV1 ovarian; OVCAR-3 ovarian; HS 578T breast; NCI/ADR-RES ovarian; OVCAR-5 ovarian.
Common to all, as to test: NCI-60 one-dose screen, 48 h (100 = growth as untreated, 0 = no growth, -100 = all killed)
Details in all cases: 10 µM unless noted

Values joined by “and” are separate entries in the source; they are usually repeats but may differ in a detail not shown here. Equal values may be shown once. This is part of a sample that, as a whole, favours compounds with a hit. Of some 83,000 tested, about 20% had one in any assay.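 Each cell line was grown in a 96-well plate and treated with one concentration of compound for 48 hours. Values below 10 were considered active.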 Active and inactive are the calls of the source.

In the case of `O=C1c2ccccc2C(=O)c2sc(Nc3cccc(Cl)c3)nc21`, the growth is 2.67% (active) with SR leukemia; 2.31% (active) with RPMI-8226 leukemia; 1.49% (active) with OVCAR-8 ovarian; -9.21% (active) in the assay with OVCAR-4 ovarian; 86.9% (inactive) in the assay with SK-OV-3 ovarian; 0.883% (active) in the assay with IGROV1 ovarian. The growth was -34.3% (active) with OVCAR-3 ovarian, -8.09% (active) in the assay on HS 578T breast and -16.9% (active) in the assay on NCI/ADR-RES ovarian.
Turning to `CC(=O)Nc1cccc2cc(O)ccc12`, the growth is 108% (inactive) and 107% (inactive) and 99.6% (inactive) in the assay on SR leukemia; 120% (inactive) and 112% (inactive) and 106% (inactive) in the assay on RPMI-8226 leukemia; 106% (inactive) and 100% (inactive) and 94.3% (inactive) in the assay with OVCAR-8 ovarian; 94.7% (inactive) and 93.2% (inactive) and 113% (inactive) with OVCAR-5 ovarian; 111% (inactive) and 115% (inactive) and 99.8% (inactive) in the assay on SK-OV-3 ovarian; 97.2% (inactive) and 123% (inactive) in the assay with IGROV1 ovarian. In addition, the growth in the assay on OVCAR-3 ovarian was 111% (inactive) and 105% (inactive) and 108% (inactive); in the assay on HS 578T breast, 132% (inactive) and 101% (inactive) and 98.5% (inactive); with NCI/ADR-RES ovarian, 104% (inactive) and 113% (inactive) and 110% (inactive).
`O=C(/C=C/c1cccc(Cl)c1)c1ccccc1`: the growth with SR leukemia was 7.8% (active) and 11.7% (inactive); in the assay on RPMI-8226 leukemia it was -30.6% (active) and 0.877% (active); with OVCAR-8 ovarian it was 88.2% (inactive) and 79.9% (inactive); with OVCAR-5 ovarian, 97.9% (inactive) and 95.6% (inactive); with SK-OV-3 ovarian, 109% (inactive) and 98.5% (inactive); in the assay on IGROV1 ovarian it was 93.7% (inactive) and 71.8% (inactive). Moreover, the growth with HS 578T breast was 108% (inactive) and 107% (inactive); in the assay on NCI/ADR-RES ovarian, 105% (inactive) and 88.8% (inactive).
Turning to `O=C1c2ccccc2C(=O)c2sc(Nc3ccc(Cl)cc3)nc21`, the growth with SR leukemia was 4.26% (active); in the assay on RPMI-8226 leukemia it was 7.64% (active); with OVCAR-8 ovarian it was 10.6% (inactive); in the assay on OVCAR-4 ovarian it was 1.65% (active); in the assay with SK-OV-3 ovarian, 100% (inactive); in the assay with IGROV1 ovarian, 34.8% (inactive). Besides, the growth is -39.6% (active) in the assay with OVCAR-3 ovarian, 70.6% (inactive) in the assay on HS 578T breast and 16.8% (inactive) in the assay on NCI/ADR-RES ovarian.
Regarding `Nc1nc(N)c2c(ccc3c2ccn3Cc2cccc([N+](=O)[O-])c2)n1`, the growth in the assay on SR leukemia was 110% (inactive); with RPMI-8226 leukemia it was 19.4% (inactive); in the assay on OVCAR-8 ovarian, -54.4% (active); in the assay on OVCAR-4 ovarian, -79.2% (active); in the assay with SK-OV-3 ovarian, -100% (active); with IGROV1 ovarian, -90% (active). Further, the growth with OVCAR-3 ovarian was -93.9% (active); in the assay on HS 578T breast it was -58.2% (active); with NCI/ADR-RES ovarian, 22.5% (inactive).
With `N#CSCc1c(Cl)cccc1Cl`, the growth in the assay on SR leukemia is 59.5% (inactive); in the assay on RPMI-8226 leukemia, 47.7% (inactive); in the assay with OVCAR-8 ovarian, 100% (inactive); in the assay on OVCAR-5 ovarian, 106% (inactive); in the assay on SK-OV-3 ovarian, 96.6% (inactive); with IGROV1 ovarian, 11.5% (inactive). Also, the values for the growth with OVCAR-3 ovarian, in the assay on HS 578T breast and in the assay on NCI/ADR-RES ovarian were 4.78% (active), 80.6% (inactive) and 95.4% (inactive), respectively.
For `O=C1c2cccnc2-c2nccc3c2c1nc1cc(Br)ccc13`, the growth was -38.2% (active) and 17.6% (inactive) with SR leukemia; -49.7% (active) and -22.2% (active) in the assay with RPMI-8226 leukemia; -41.9% (active) in the assay on OVCAR-8 ovarian; 32.3% (inactive) and -53% (active) in the assay on OVCAR-5 ovarian; -10.1% (active) and -96% (active) in the assay with SK-OV-3 ovarian; -77.6% (active) and -77.5% (active) with IGROV1 ovarian. Besides, the growth is -83.1% (active) and -95.4% (active) in the assay on OVCAR-3 ovarian; -74% (active) and -32.9% (active) in the assay on HS 578T breast; -50.7% (active) and -38.1% (active) in the assay with NCI/ADR-RES ovarian.
Consider `C[n+]1c(/C=C/c2ccc([N+](=O)[O-])cc2)ccc2ccccc21`, for which the growth is 82.7% (inactive) in the assay with SR leukemia; 102% (inactive) with RPMI-8226 leukemia; 91.3% (inactive) in the assay with OVCAR-8 ovarian; 112% (inactive) with OVCAR-5 ovarian; 109% (inactive) in the assay on SK-OV-3 ovarian; 104% (inactive) with IGROV1 ovarian. Besides, the growth in the assay with OVCAR-3 ovarian was 99.5% (inactive); in the assay with HS 578T breast it was 99.7% (inactive); in the assay on NCI/ADR-RES ovarian, 102% (inactive).
As to `COC(=O)c1nc(=S)[nH]c(C(=O)OC)c1C(=O)c1ccccn1`, the growth with SR leukemia was -3.79% (active); in the assay on RPMI-8226 leukemia, 52.8% (inactive); with OVCAR-8 ovarian, 20.6% (inactive); in the assay with OVCAR-5 ovarian it was 57.9% (inactive); in the assay with SK-OV-3 ovarian it was 63.2% (inactive); in the assay on IGROV1 ovarian it was 24.5% (inactive). Besides, the figures for the growth in the assay on HS 578T breast and in the assay with NCI/ADR-RES ovarian were 70.1% (inactive) and 7.03% (active), respectively.
Regarding `Oc1ccc(/C=N/NC(=S)Nc2ccccc2)nc1`, the growth in the assay with SR leukemia is -22.7% (active); with RPMI-8226 leukemia, 6.99% (active); in the assay with OVCAR-8 ovarian it was 15.2% (inactive); with OVCAR-5 ovarian it was 34.1% (inactive); in the assay on SK-OV-3 ovarian, 18.9% (inactive); in the assay with IGROV1 ovarian it was 23.2% (inactive). In addition, the growth in the assay with OVCAR-3 ovarian is 20% (inactive); with HS 578T breast, 88.5% (inactive); in the assay on NCI/ADR-RES ovarian, 3.65% (active).
Take `S=C(N/N=C/c1ccccn1)Nc1ccccn1`: the growth with SR leukemia was -29% (active); in the assay on RPMI-8226 leukemia it was -2.91% (active); with OVCAR-8 ovarian, 14.2% (inactive); with OVCAR-5 ovarian it was 49.2% (inactive); with SK-OV-3 ovarian, 36.4% (inactive); with IGROV1 ovarian, 27% (inactive). The growth with OVCAR-3 ovarian was -0.151% (active); in the assay on HS 578T breast, 97.4% (inactive); in the assay with NCI/ADR-RES ovarian, 7.98% (active).
Take `CCCCCCCCCCCCCCCCOP(=O)([O-])OCC[N+](C)(C)C`: the growth in the assay with SR leukemia is 15% (inactive); in the assay on RPMI-8226 leukemia it was 7.31% (active); with OVCAR-8 ovarian it was 59.6% (inactive); in the assay on OVCAR-5 ovarian, 53.2% (inactive); in the assay with SK-OV-3 ovarian it was 37.9% (inactive); in the assay with IGROV1 ovarian, 21.3% (inactive). The growth in the assay with HS 578T breast was 33.7% (inactive); with NCI/ADR-RES ovarian, 90% (inactive).
Regarding `Cc1ccc2c(ccc3c[n+]4c5ccccc5ccc4n32)c1`, the growth in the assay with SR leukemia is -12.5% (active); with RPMI-8226 leukemia, 31.7% (inactive); in the assay on OVCAR-8 ovarian, 3.22% (active); in the assay with OVCAR-4 ovarian it was -35.4% (active); in the assay with SK-OV-3 ovarian it was 0.442% (active); in the assay on IGROV1 ovarian, 27% (inactive). In addition, the growth is -43.2% (active) in the assay with OVCAR-3 ovarian, 14.4% (inactive) in the assay on HS 578T breast and 70.3% (inactive) in the assay with NCI/ADR-RES ovarian.
For `CC1SC(=S)N(c2ccc(Cl)cc2)C1=O` (configuration not stated), the growth was 94.8% (inactive) and 79.6% (inactive) in the assay on RPMI-8226 leukemia; 101% (inactive) in the assay on OVCAR-8 ovarian; 97.5% (inactive) and 91.3% (inactive) with OVCAR-4 ovarian; 117% (inactive) and 99.4% (inactive) with SK-OV-3 ovarian; 128% (inactive) and 92.5% (inactive) in the assay with IGROV1 ovarian; 93.3% (inactive) and 97.7% (inactive) with OVCAR-3 ovarian. For the same molecule, the growth is 161% (inactive) and 132% (inactive) in the assay on HS 578T breast; 103% (inactive) in the assay with NCI/ADR-RES ovarian.

These data come from PubChem BioAssay (NCI).
